The nature of assay [1]: AP1 Signaling Pathway (AID 357; active = well fitted curve in either direction with a large enough effect, not every such curve was filed as active;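 also: ME-180 reporter cells stimulated with EGF at its EC50 level; % is scaled to controls: 0 for no effect and ±100 for the full control effect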). The essentials: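 AP-1-bla ME-180 cells, Opti-MEM + 0.5% dialyzed FBS, plated overnight 37 °C. Cpd titration + EC50 EGF, 5 h 37 °C. CCF4 2.5 h RT; ex 405, em 460/530 ratio → %activity, AC50.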
Assay [2] concerns the target Cytochrome P450 1A2 (Homo sapiens) (UniProt P05177). The experiment in a line: p450-cyp1a2 (AID 410; calls by dose curve). Summed up: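 Read-out is luminescence from luciferin produced by CYP1A2 demethylation of Luciferin-ME (100uM, at Km). Detection reagent stopped the 60 min NADPH-dependent reaction; signals were normalized to 57 uM furafylline.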
The nature of assay [3]: NFAT Signaling Pathway (AID 444; active = well fitted curve in either direction with a large enough effect, not every such curve was filed as active;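 also: carbachol stimulus at about its EC50 of 1 µM final; % is scaled to controls: 0 for no effect and ±100 for the full control effect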). The settings on record: Jurkat NFAT-bla M1, carbachol, beta-lactamase ratio, 5 h; at 17.2 µM (top of the series) unless noted. Summed up:
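Read-out: CCF4 FRET ratio (460 nm/530 nm) after 1 h RT dye loading, used for %activity and AC50 from titration series. Cells: Jurkat NFAT-β-lactamase/M1 line, treated with compound plus 1 uM carbachol for 5 h, 37 °C.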

The nature of assay [4]: Stat Signaling Pathway (AID 446; active = well fitted curve in either direction with a large enough effect, not every such curve was filed as active;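 also: ME-180 cervical cancer cells given 40 pM IL-6 alongside compound; SIE-controlled beta-lactamase reporter measured as 460/530 nm FRET emission ratio; % is scaled to controls: 0 for no effect and ±100 for the full control effect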). The essentials: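 Normalization used AC90 stimulation (300 pM IL-6) and AC90 inhibition (125 nM pan-JAK inhibitor at 40 pM IL-6). The underlying signal is SIE-driven beta-lactamase in ME-180 cells after 5 h IL-6 exposure with compound.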
Assay [5] addresses Mitogen-activated protein kinase 10 (Mus musculus) (UniProt Q61831). In words: JNK3 AlphaScreen Assay (AID 530; active = well fitted curve in either direction with a large enough effect, not every such curve was filed as active;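 also: kinase came from lysate of stimulated human HepG2 cells; signal reports phosphorylation of biotinylated GST-cJun 1-79 at Ser73 with 10 µM ATP; % is scaled to controls: 0 for no effect and ±100 for the full control effect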). Summed up: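 Kinase buffer: 20 mM Tris-HCl pH 7.6, 10 mM MgCl2, 1 mM DTT, 0.1 mM Na3VO4, 0.01% Tween-20; ATP 10 uM. Substrate biotin-GST-cJun(1-79), enzyme from activated HepG2 lysates. Detection by Ser73 phospho-antibody AlphaScreen.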
Assay [6] has as its target 3',5'-cyclic-AMP phosphodiesterase 4B (Homo sapiens) (UniProt Q07343). In words: qHTS Assay for Inhibitors of PDE-IV (AID 607; active = well fitted activation curve with a large enough effect in the main read-out, with a control signal flat, not every such curve was filed as active; also: % of control where 0% means no effect). Summed up: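 HEK293 ACTOne cells with CNG channel (1000/well), endogenous PDE4; membrane potential dye, compounds up to 22.9 uM final. Fluorescence Ex 535/Em 590; RO 20-1724 (100 uM final) as reference.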
A short description of assay [7]: qHTS Assay for Lipid Storage Modulators (AID 1519; calls by dose curve). The settings on record: Drosophila S3 cells, BODIPY lipid droplet/cell ratio, laser cytometry, cells loaded with oleic acid; for activity change, negative = inhibition: at 25.7 µM (top of the series). The essentials:
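Cells seeded at 5,000 per well were treated with compounds over a concentration series and loaded with oleic acid (400 uM, as added). Lipid droplet fluorescence (488 nm excitation, 500-530 nm channel) was read by laser-scanning cytometry and normalized to 20 uM Triacsin C.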
For orientation: qHTS replaces the single test concentration by a dilution series.

Assay [8] deals with Ubiquitin carboxyl-terminal hydrolase 1 (Homo sapiens) (UniProt O94782). In words: Inhibitors of USP1/UAF1: Pilot qHTS (AID 504865).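 Also: rhodamine fluorescence freed from ubiquitin-rhodamine substrate followed over time; top concentration of the series differs between compounds; % is scaled to controls: 0 for no effect and ±100 for the full control effect; nearly all actives have a fitted effect of over 35% in size.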 The essentials:
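Kinetic fluorescence assay: 1nM USP1/UAF1, 15 min compound preincubation, then 150nM Ub-Rho; 480/540 nm.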

Assay [9] can be described thus: S16 Schwann cell PMP22 intronic element firefly luciferase assay (AID 624032).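 Also: plate controls were DMSO for no effect and PTC124 positive control mean for full effect; nearly all actives have a fitted effect of over 30% in size.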 Summed up: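 Luciferase reporter of PMP22 intronic-element expression in stably transfected S16 rat Schwann cells, read by ONE-Glo luminescence after 24 h compound exposure at 37 C. Activity scaled between DMSO (0%) and positive-control PTC124; concentration-effect curves quality-classified.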

The nature of assay [10]: qHTS profiling for inhibitors of Plasmodium falciparum proliferation (AID 504749).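 Also: 0% = DMSO vehicle and full inhibition = artemisinin control; nearly all actives have a fitted effect of over 60% in size.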 The following applies: P. falciparum in erythrocytes, SYBR Green DNA, 72 h, at 12.8 µM (top of the series). The essentials:
(§1)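 In a 72 h erythrocytic culture (37 C, humidified, 5% CO2) at 2.5% hematocrit and 0.3% starting parasitemia, compounds were tested; SYBR Green I in detergent lysis buffer stained parasite DNA overnight.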

In assay [11] the test system is 3D7. Described as above. The settings on record: P. falciparum in erythrocytes, SYBR Green DNA, 72 h; series mostly up to 12.8 µM. Summed up:
as §1

Assay [12] has as its system AS120. The description is as above. The settings on record: P. falciparum in erythrocytes, SYBR Green DNA, 72 h; series mostly up to 12.8 µM. The essentials: as §1
The test system of assay [13] is ATS189. Described as above. The settings on record: P. falciparum in erythrocytes, SYBR Green DNA, 72 h; series mostly up to 12.8 µM. Summed up:
as §1

Assay [14] relates to CP217. Described as above. The settings on record: P. falciparum in erythrocytes, SYBR Green DNA, 72 h; series mostly up to 12.8 µM. Summed up:
as §1

For assay [15], the system named is CP247. The description is as above. The following applies: P. falciparum in erythrocytes, SYBR Green DNA, 72 h; series mostly up to 12.8 µM. The essentials:
as §1

In assay [16] the test system is CP250. Described as above. The following applies: P. falciparum in erythrocytes, SYBR Green DNA, 72 h; series mostly up to 12.8 µM. Summed up:
as §1

In assay [17] the test system is SC27B. The description is as above. The settings on record: P. falciparum in erythrocytes, SYBR Green DNA, 72 h; series mostly up to 12.8 µM. Summed up: as §1
Assay [18] can be described thus: S16 Schwann cell viability assay (CellTiter-Glo assay) (AID 624031).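 Also: native untransfected S16 rat Schwann cells; plate controls were DMSO-treated cells for no effect and cell-free wells for full effect; nearly all actives have a fitted effect of over 70% in size.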 The essentials: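 Concentration-effect curves come from CellTiter-Glo luminescence of S16 rat Schwann cells after 24 h compound exposure. Each reading was normalized to DMSO wells (0%) and wells without cells, and curves were ranked by r2 and response magnitude.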
For orientation: ATP-based viability assays read luminescence as a measure of living cells.

The mark [19] stands for this setting: measured here: cell count channel max response.
The mark [20] stands for this setting: measured here: lipid channel max response.

Each structure is given as a SMILES string. Records with an inconclusive call do not appear. Active and inactive are the calls of the source. Unless noted, calls follow the shape of the dose curve; as a rule, active = well fitted curve in the direction sought with a large enough effect; inconclusive = small, poorly fitted or top-dose-only effect, or another doubt; inactive = no such curve, though single readings can be large; an effect the other way counts as inactive or inconclusive.

Sequence of Ubiquitin carboxyl-terminal hydrolase 1 (Homo sapiens) (O94782 whole entry, looked up): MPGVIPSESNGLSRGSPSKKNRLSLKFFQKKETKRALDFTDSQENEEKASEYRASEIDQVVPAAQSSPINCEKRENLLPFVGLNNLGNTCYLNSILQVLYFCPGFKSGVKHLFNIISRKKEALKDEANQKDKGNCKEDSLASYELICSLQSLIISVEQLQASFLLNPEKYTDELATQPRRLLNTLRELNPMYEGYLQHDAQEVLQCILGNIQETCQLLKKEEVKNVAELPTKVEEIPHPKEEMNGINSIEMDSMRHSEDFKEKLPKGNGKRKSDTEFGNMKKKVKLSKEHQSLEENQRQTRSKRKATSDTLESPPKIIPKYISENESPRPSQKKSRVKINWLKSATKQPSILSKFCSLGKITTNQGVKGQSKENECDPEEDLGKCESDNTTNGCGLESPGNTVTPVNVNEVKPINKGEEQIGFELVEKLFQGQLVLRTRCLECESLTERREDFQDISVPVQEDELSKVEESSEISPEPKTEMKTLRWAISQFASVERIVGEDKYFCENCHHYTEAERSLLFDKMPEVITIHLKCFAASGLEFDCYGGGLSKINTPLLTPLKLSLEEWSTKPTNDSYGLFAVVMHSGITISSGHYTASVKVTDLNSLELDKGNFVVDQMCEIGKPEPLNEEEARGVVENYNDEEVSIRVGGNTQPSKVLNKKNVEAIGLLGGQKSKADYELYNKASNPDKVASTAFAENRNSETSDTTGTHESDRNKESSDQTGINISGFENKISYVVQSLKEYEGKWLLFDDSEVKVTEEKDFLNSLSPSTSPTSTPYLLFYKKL
Sequence of Cytochrome P450 1A2 (Homo sapiens) (P05177 whole entry, looked up): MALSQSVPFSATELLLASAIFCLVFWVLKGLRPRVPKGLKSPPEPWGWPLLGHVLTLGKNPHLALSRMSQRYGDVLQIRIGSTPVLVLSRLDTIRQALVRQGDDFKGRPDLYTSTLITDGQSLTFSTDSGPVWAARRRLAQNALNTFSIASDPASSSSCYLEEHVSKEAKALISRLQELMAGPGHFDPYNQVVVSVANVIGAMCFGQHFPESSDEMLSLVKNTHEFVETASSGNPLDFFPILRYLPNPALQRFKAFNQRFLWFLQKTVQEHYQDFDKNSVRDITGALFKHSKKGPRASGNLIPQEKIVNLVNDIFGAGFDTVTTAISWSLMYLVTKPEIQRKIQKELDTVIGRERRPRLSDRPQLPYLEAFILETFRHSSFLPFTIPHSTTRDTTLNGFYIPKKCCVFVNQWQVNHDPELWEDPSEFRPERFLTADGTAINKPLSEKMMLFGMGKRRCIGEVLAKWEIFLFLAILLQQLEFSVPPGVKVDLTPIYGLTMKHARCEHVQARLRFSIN
Sequence of 3',5'-cyclic-AMP phosphodiesterase 4B (Homo sapiens) (Q07343 whole entry, looked up): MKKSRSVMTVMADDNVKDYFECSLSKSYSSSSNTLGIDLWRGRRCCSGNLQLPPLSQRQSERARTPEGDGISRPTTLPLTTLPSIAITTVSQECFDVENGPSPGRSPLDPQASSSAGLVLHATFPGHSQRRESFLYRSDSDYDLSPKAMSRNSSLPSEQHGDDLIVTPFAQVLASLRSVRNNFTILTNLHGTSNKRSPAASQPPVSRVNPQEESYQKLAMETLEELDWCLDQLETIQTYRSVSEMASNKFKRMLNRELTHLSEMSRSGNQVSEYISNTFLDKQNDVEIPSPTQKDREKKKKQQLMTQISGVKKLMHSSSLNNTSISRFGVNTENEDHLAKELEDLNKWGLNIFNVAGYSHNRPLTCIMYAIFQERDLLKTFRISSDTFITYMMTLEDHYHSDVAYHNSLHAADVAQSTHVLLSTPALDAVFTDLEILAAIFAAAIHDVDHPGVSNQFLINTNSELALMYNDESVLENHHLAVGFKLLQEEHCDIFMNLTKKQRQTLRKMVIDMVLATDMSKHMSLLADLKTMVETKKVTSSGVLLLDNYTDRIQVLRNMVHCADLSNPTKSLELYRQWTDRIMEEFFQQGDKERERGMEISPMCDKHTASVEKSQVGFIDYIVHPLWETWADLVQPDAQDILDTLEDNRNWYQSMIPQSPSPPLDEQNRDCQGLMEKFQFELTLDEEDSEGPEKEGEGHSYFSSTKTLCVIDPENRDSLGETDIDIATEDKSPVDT

Turning to `NC(=O)c1ccc[n+]([C@@H]2O[C@H](COP(=O)([O-])OP(=O)(O)OC[C@H]3O[C@@H](n4cnc5c(N)ncnc54)[C@@H](O)[C@@H]3O)[C@@H](O)[C@@H]2O)c1`, the compound was called inactive in [1], in assay [4] and in assay [6]. Besides, the Potency entry in assay [2], in assay [5], in assay [8], in assay [9], in assay [11] and in assay [12] was “inactive” throughout. The Potency result in [13], in assay [14], in assay [15], in assay [16] and in assay [17] was “inactive” in each case. For the same compound, the activity change, negative = inhibition in assay [3] is 1.83% (inactive); in assay [7] it was -1.1% (inactive). Further, the max response is -9.17% in assay [7] (setting [19]) and -22.7% in assay [7] (setting [20]). For the same compound, the activity, negative = inhibition is 0.56% (inactive) in assay [10] (parasite line A) and 2.43% (inactive) in assay [10] (parasite line B).

For the compound `CC(C)(CO)[C@H](O)C(=O)NCCCO`, the compound was called inactive in [1], in assay [4] and in assay [6]. Also, the Potency entry in assay [2], in [5] and in [8] was “inactive” in each case. Also, the results for the activity change, negative = inhibition in [3] and in [7] were 9.07% (inactive) and -3.05% (inactive), respectively. The max response was -6.65% in [7] (setting [19]) and -8.62% in [7] (setting [20]).

For the compound `CNC[C@H](O)[C@H](O)[C@H](O)[C@H](O)CO`, the call in assay [1], in assay [4] and in assay [6] was inactive. Further, the Potency result in assay [2], in assay [5] and in [8] was “inactive” in each case. Moreover, the activity change, negative = inhibition is 3.99% (inactive) in assay [3] and -1.7% (inactive) in assay [7]. Moreover, the max response in [7] (setting [19]) was -11%; in assay [7] (setting [20]), -14.3%.

On to `NC(=O)c1cc[n+](CC2=C(C(=O)[O-])N3C(=O)[C@@H](NC(=O)Cc4cccs4)[C@@H]3SC2)cc1`, for which the compound was called inactive in assay [1], in [4], in assay [6] and in assay [18]. In addition, the Potency result in [2], in assay [5], in assay [8], in [9], in assay [11] and in [12] was “inactive” in each case. In addition, the Potency result in assay [13], in [14], in assay [15], in [16] and in [17] was “inactive” each time. Moreover, the values for the activity change, negative = inhibition in assay [3] and in assay [7] were -11% (inactive) and -1.16% (inactive), respectively. Moreover, the max response was -15% in assay [7] (setting [19]) and -16.9% in [7] (setting [20]). The values for the activity, negative = inhibition in assay [10] (parasite line A) and in assay [10] (parasite line B) were -3.3% (inactive) and 1.86% (inactive), respectively.

Regarding `CC[C@@H]1OC(=O)[C@H](C)[C@H](O[C@@H]2C[C@](C)(OC)[C@H](O)[C@H](C)O2)[C@H](C)[C@H](O[C@@H]2O[C@@H](C)C[C@@H](N(C)C)[C@@H]2O)[C@](C)(O)C[C@H](C)C(=O)[C@H](C)[C@H](O)[C@]1(C)O`, the compound was called inactive in [1], in [4] and in assay [6]. In addition, the Potency result in assay [2] and in assay [5] was “inactive” in each case. Besides, the activity change, negative = inhibition in assay [3] was 0.792% (inactive); in assay [7], -1.3% (inactive). Besides, the values for the max response in [7] (setting [19]) and in [7] (setting [20]) were 9.04% and 8.95%, respectively.

The values above are taken from PubChem BioAssay (NCATS).
